Among the test systems are DU-145 prostate; K-562 leukemia; MALME-3M melanoma; MDA-MB-231 breast; RXF 393 renal; SF-268 CNS; SF-295 CNS; SF-539 CNS; UACC-257 melanoma; M14 melanoma; HCT-15 colon; HT29 colon; SNB-75 CNS; SNB-19 CNS; U251 CNS; PC-3 prostate; SK-MEL-5 melanoma; UACC-62 melanoma; LOX IMVI melanoma; SK-MEL-28 melanoma.
Common to all, as to assay: NCI-60 one-dose screen, 48 h (100 = growth as untreated, 0 = no growth, -100 = all killed)
Common to all, as to conditions: 10 µM unless noted

Our source for the growth values is PubChem BioAssay (NCI).

This is part of a sample that, as a whole, favours compounds with a hit. Of some 83,000 tested, about 20% had one in any assay.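 Method: cells in 96-well plates; compound added at one concentration; 48 h incubation; percent growth measured; values under 10 scored active.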 Values without a mark were called inactive. Activity calls are given as the source filed them.

For `C#CCOc1cccc(Nc2ncnc3ccc(NC(=O)C=C)cc23)c1`, the growth in the test on DU-145 prostate is 24.1%; with K-562 leukemia, 46%; with MALME-3M melanoma it was 60.8%; in the test with MDA-MB-231 breast, 54%; with RXF 393 renal, 2.49% (active); in the test on SF-268 CNS it was 40.2%. Also, the growth in the test on SF-295 CNS was 66.2%; in the test with SF-539 CNS, 32.1%; with UACC-257 melanoma, 54.9%; in the test with M14 melanoma, 51.4%; with HCT-15 colon, 42.9%; in the test on HT29 colon it was 30.7%. For the same compound, the growth in the test on SNB-75 CNS is 26.6%; in the test with SNB-19 CNS, 48.2%; with U251 CNS, 45.6%; in the test with PC-3 prostate, 48.5%; in the test with SK-MEL-5 melanoma, 65.7%; in the test with UACC-62 melanoma, 51%. For the same compound, the growth is 41.1% with LOX IMVI melanoma and 77.8% in the test with SK-MEL-28 melanoma.
`c1cc2c(ccc3[nH]c(-c4ccc5[nH]ncc5c4)c4c(c32)CCCC4)n1`: the growth in the test with DU-145 prostate is 66%; in the test on K-562 leukemia, 2.93% (active); with MALME-3M melanoma, 35.9%; with MDA-MB-231 breast, 78.4%; in the test on RXF 393 renal, 89.3%; in the test with SF-268 CNS it was 62.3%. Moreover, the growth was 63.6% in the test on SF-295 CNS; 62.9% in the test with SF-539 CNS; 74.9% in the test on UACC-257 melanoma; 61.9% in the test with M14 melanoma; 61.6% in the test on HCT-15 colon; 51.7% in the test with HT29 colon. Besides, the growth is 62.1% in the test with SNB-75 CNS; 44.5% with SNB-19 CNS; 36.8% in the test on U251 CNS; 28.4% with PC-3 prostate; 61.7% with SK-MEL-5 melanoma; 54.6% with UACC-62 melanoma. The growth with LOX IMVI melanoma was 61.5%; in the test with SK-MEL-28 melanoma it was 67.3%.
On to `CCOC(=O)c1cc(C(=O)c2cc(OC)c(OC)c(OC)c2)n2ncccc12`, for which the growth is 23.7% with DU-145 prostate; 10.9% with K-562 leukemia; 44.9% in the test on MALME-3M melanoma; 31.2% in the test with MDA-MB-231 breast; -4.2% (active) with RXF 393 renal; 47.7% with SF-268 CNS. The growth in the test on SF-295 CNS is 13.6%; in the test on SF-539 CNS, -12.3% (active); with UACC-257 melanoma it was 52.1%; in the test with M14 melanoma, 3.88% (active); in the test on HCT-15 colon, 24%; in the test on HT29 colon it was 3.66% (active). The growth with SNB-75 CNS is 34%; in the test with SNB-19 CNS, 38.9%; with U251 CNS it was 14.8%; with PC-3 prostate, 21.1%; with SK-MEL-5 melanoma it was 25.9%; in the test on UACC-62 melanoma, 29.5%. The growth in the test with LOX IMVI melanoma is 42.5%; with SK-MEL-28 melanoma it was 67.7%.
With `CCN(CC)Cc1cc(C=C2C(=O)NC(=S)NC2=O)cc(OC)c1O`, the growth in the test on DU-145 prostate is 111%; in the test with K-562 leukemia, 117%; in the test on MALME-3M melanoma it was 111%; in the test with MDA-MB-231 breast it was 103%; with RXF 393 renal, 115%; in the test on SF-268 CNS, 101%. Further, the growth with SF-295 CNS is 102%; with SF-539 CNS, 101%; with UACC-257 melanoma, 106%; with M14 melanoma, 108%; with HCT-15 colon it was 105%; in the test on HT29 colon, 108%. Also, the growth was 99.1% with SNB-75 CNS; 98.6% in the test on SNB-19 CNS; 98.6% in the test with U251 CNS; 102% in the test with PC-3 prostate; 106% with SK-MEL-5 melanoma; 96.5% with UACC-62 melanoma. Further, the growth in the test on LOX IMVI melanoma is 105%; in the test on SK-MEL-28 melanoma, 107%.
Consider `Cc1cc(C(=O)O)c(C)n1-c1cccc(C(=O)O)c1`, for which the growth is 16.9% with DU-145 prostate; 63.3% with K-562 leukemia; 113% in the test with MALME-3M melanoma; 96.8% in the test on MDA-MB-231 breast; 61.8% with RXF 393 renal; 84.5% with SF-268 CNS. The growth in the test with SF-295 CNS was 61.3%; in the test on SF-539 CNS, 102%; with UACC-257 melanoma, 70.1%; in the test on M14 melanoma, 90.9%; with HCT-15 colon it was 9.52% (active); with HT29 colon, 28.4%. Moreover, the growth with SNB-75 CNS is 121%; in the test with SNB-19 CNS, 87%; with U251 CNS it was 64.2%; with PC-3 prostate, 98.4%; in the test on SK-MEL-5 melanoma, 95.8%; in the test on UACC-62 melanoma, 85.1%. Besides, the growth in the test with LOX IMVI melanoma was 65%; with SK-MEL-28 melanoma it was 102%.
Regarding `Nc1nc2ccccc2c2c(=O)c3cccc(Cl)c3sc12`, the growth was 94.7% with DU-145 prostate; 91.7% in the test with K-562 leukemia; 101% in the test with MALME-3M melanoma; 78.9% with MDA-MB-231 breast; 106% in the test with RXF 393 renal; 102% in the test on SF-268 CNS. Further, the growth in the test with SF-295 CNS is 97.9%; in the test with SF-539 CNS it was 88.4%; with UACC-257 melanoma, 104%; in the test on M14 melanoma, 96.9%; with HCT-15 colon, 59%; in the test with HT29 colon it was 92.7%. In addition, the growth was 89.2% in the test on SNB-75 CNS; 92.6% in the test with SNB-19 CNS; 77.3% with U251 CNS; 78.5% in the test with PC-3 prostate; 96.3% in the test with SK-MEL-5 melanoma; 85.7% in the test with UACC-62 melanoma. Moreover, the growth in the test with LOX IMVI melanoma is 90.2%; in the test with SK-MEL-28 melanoma, 108%.
Take `CCOC(=O)C#Cc1c(C(=O)OCC)nnn1Cc1ccc([N+](=O)[O-])cc1`: the growth with DU-145 prostate is 10.4%; in the test with K-562 leukemia it was 4.56% (active); with MALME-3M melanoma it was 53.8%; in the test with MDA-MB-231 breast it was 83.1%; in the test with RXF 393 renal, -58.4% (active); with SF-268 CNS it was 87.4%. Moreover, the growth is 99.8% with SF-295 CNS; 47.3% in the test on SF-539 CNS; 42% in the test with UACC-257 melanoma; 43.8% in the test with M14 melanoma; -20% (active) in the test with HCT-15 colon; 7.68% (active) in the test on HT29 colon. The growth with SNB-75 CNS was 65.3%; in the test on SNB-19 CNS it was 87.9%; in the test on U251 CNS, 96.5%; with PC-3 prostate, 72.7%; in the test on SK-MEL-5 melanoma it was 93.2%; in the test with UACC-62 melanoma, 76%. Besides, the growth in the test with LOX IMVI melanoma was -0.0172% (active); with SK-MEL-28 melanoma, 87%.
